# Data: the supplement of paper PMC10127200
# Structures can show the parent of a compound that is named as a salt.
# System: FB
# Experiment: Euclidean distance of Cell Painting phenotypic profile (signed KS, 77 features) to DMSO centroid (dimensionless distance); 5 or 10 uM (library dependent); higher = stronger phenotypic change vs DMSO (phenoactivity)
# Conditions: 48 h
# Procedure, shortened: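 Phenoactivity is computed as Euclidean distance to the median vehicle profile. The profiles, drawn from 77 Harmony features scored as signed Kolmogorov-Smirnov statistics versus same-plate vehicle wells, were corrected for plate position, correlation-weighted and replicate-averaged at the top dose. Stained cells were imaged confocally at 20X (9 fields/well) after 48 h with library compounds at 10 or 5 uM, 0.1% DMSO final, in five cancer lines and a healthy fibroblast line.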
row,SMILES,Euclidean distance
1,O=C(CCc1ccc(O)cc1)c1c(O)cc(O)cc1O [Phloretin],1.13
2,CS(=O)(=O)c1ccc([C@@H](O)[C@@H](CO)NC(=O)C(Cl)Cl)cc1 [Thiamphenicol],1.08
3,O=C(O)Cc1ccccc1Nc1c(Cl)cccc1Cl [Diclofenac Epolamine],0.969
4,CCCCCCCCCC(=O)OC1(c2ccc(Cl)cc2)CCN(CCCC(=O)c2ccc(F)cc2)CC1 [Haloperidol Decanoate],0.816
5,CCCCc1nc(-c2ccc(OCCCN(CC)CC)cc2)cn1-c1ccc(Oc2ccc(Cl)cc2)cc1 [Azeliragon],3.3
6,CC(C)(C)NCC(O)c1cc(O)cc(O)c1 (stereo unspecified) [Terbutaline Sulfate],1.27
7,CCCCOC(=O)c1ccc(N)cc1 [Butamben],1.05
8,CN(C)CCCN1c2ccccc2Sc2ccccc21 [Promazine hydrochloride],1.9
9,COCCCN1CCC(NC(=O)c2cc(Cl)c(N)c3c2OCC3)CC1 [Prucalopride Succinat],0.581
10,O=C(O)C(O)C(O)C(=O)O (stereo unspecified) [Tartaric acid],1.25
11,CCc1c(C)[nH]c2c1C(=O)C(CN1CCOCC1)CC2 (stereo unspecified) [Molindone hydrochloride],0.703
12,COc1ccc(COc2ccc(Cc3cnc(N)nc3N)cc2OC)cc1,1.13
13,CCCCCCCCCCCCC[N+](C)(C)Cc1ccccc1 [Benzalkonium chloride],1.54
14,CCCNS(=O)(=O)Nc1ncnc(OCCOc2ncc(Br)cn2)c1-c1ccc(Br)cc1 [Macitentan],0.878
15,CC(C)NNC(=O)c1ccncc1 [Iproniazid],1.08
16,CC(C)(S)[C@@H](N)C(=O)O [Penicillamine],1.13
17,Oc1c2ccccc2c2c3c(cccc13)N=N2,0.94
18,Nc1ncnc2c1c(-c1cccc(OCc3ccccc3)c1)cn2C1CC(CN2CCCC2)C1 (stereo unspecified),3.95

row,SMILES,Euclidean distance
1,Fc1ccc([C@@H]2CCNC[C@H]2COc2ccc3c(c2)OCO3)cc1 [Paroxetine HCl],1.93
2,COc1ccc(-c2nc3cc(C4=NNC(=O)CC4C)ccc3[nH]2)cc1 (stereo unspecified) [Pimobendan],1.27
3,CCN(CC)CCNC(=O)c1c(C)[nH]c(/C=C2\C(=O)Nc3ccc(F)cc32)c1C [Sunitinib],4.34
4,CCCCCCCCCC(=O)N[C@H]1[C@H](Oc2c3cc4cc2Oc2ccc(cc2Cl)[C@@H](O[C@@H]2O[C@H](CO)[C@@H](O)[C@H](O)[C@H]2NC(C)=O)[C@@H]2NC(=O)[C@H](NC(=O)[C@@H]4NC(=O)[C@H]4NC(=O)[C@@H](Cc5ccc(c(Cl)c5)O3)NC(=O)[C@H](N)c3ccc(O)c(c3)Oc3cc(O)cc4c3)c3ccc(O)c(c3)-c3c(OC4O[C@H](CO)[C@@H](O)[C@H](O)[C@@H]4O)cc(O)cc3[C@@H](C(=O)O)NC2=O)O[C@H](CO)[C@@H](O)[C@@H]1O (stereo partly specified) [Teicoplanin],0.777
5,COC(=O)C1=C(C)NC(C)=C(C(=O)OCCN2CCN(C(c3ccccc3)c3ccccc3)CC2)C1c1cccc([N+](=O)[O-])c1 (stereo unspecified) [Manidipine 2HCl],1.11
6,C#CCN(C)CCCOc1ccc(Cl)cc1Cl [Clorgyline HCl],1.14
7,Nc1nccs1 [Aminothiazole],1.92
8,COc1nc(C)nc(Cl)c1NC1=NCCN1 [Moxonidine],0.879
9,COc1ccccc1N1CCN(CCN2C(=O)CC3(CCCC3)CC2=O)CC1,1.24
10,O=C(NCc1c(F)cc(F)cc1F)c1cn2c(c(O)c1=O)C(=O)N1[C@H]3CC[C@H](C3)O[C@@H]1C2 [Bictegravir],2.16
11,CC(C)=CCOc1ccc(/C=C/C(=O)c2ccc(OCC=C(C)C)cc2OCC(=O)O)cc1 [Sofalcone],1.01
12,Cc1ccc(Nc2nccc(N(C)c3ccc4c(C)n(C)nc4c3)n2)cc1S(N)(=O)=O,2.87
13,NC12CC3CC(CC(C3)C1)C2 [Amantadine HCl],0.961
14,CC(C)NCC(O)COc1ccc(CCOCC2CC2)cc1 (stereo unspecified) [Betaxolol],0.967
15,O=C1NS(=O)(=O)c2ccccc21 [Saccharin],0.738
16,Cc1cc(OCc2nnc(SC3CCCC3)n2-c2cccnc2)ccc1-c1ccc(S(C)(=O)=O)cc1,2.69
17,Cc1ccc(C(=O)N(CCCN)[C@@H](c2oc3cc(Cl)ccc3c(=O)c2Cc2ccccc2)C(C)C)cc1,2.4
18,COc1cc2ncc(-c3ccccc3)nc2cc1OC [Tyrphostin AG 1296],1.3
